{
  "source": "PubChem BioAssay (NCATS)",
  "note": "Unmarked numbers belong to inactive results. The call rests on the fitted dose curve; in most records, active means well fitted curve in the direction sought with a large enough effect; inconclusive means small, poorly fitted or top-dose-only effect, or another doubt; inactive means no such curve, though single readings can be large; an effect the other way counts as inactive or inconclusive. Records with an inconclusive call do not appear.",
  "data": [
    {"test_system": "Nanoluciferase (engineered Oplophorus gracilirostris luciferase)", "experiment": "Primary Nanoluciferase (NLuc) qHTS assay for identification of artifact compounds. (AID 1845222);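 further: NLuc secreted into diluted conditioned medium of S16 cells; 0% = DMSO and -100% = no enzyme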", "conditions": "NLuc-conditioned medium, Nano-Glo luminescence, 5 min; series mostly up to 54.1 µM; activity, negative = inhibition: at the top concentration", "summary_of_the_method": "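Using secreted nanoluciferase in S16 culture medium (0.22 um filtered, 1:55 dilution), compounds were preincubated 15 min at RT. Signal was generated with Nano-Glo reagent (1:100) over 5 min.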", "units": {"activity, negative = inhibition": "%"}, "values": [
      {"smiles": "C=C1CCC2C(C)(C(=O)O)CCCC2(C)C1CCC1=CCOC1=O", "note": "(stereo not drawn)", "activity, negative = inhibition": 0.305},
      {"smiles": "NC(=O)c1nc(Nc2ccccc2)sc1NC(=O)C1CCCCC1", "activity, negative = inhibition": 0.458},
      {"smiles": "COc1cc2ncnc(Oc3ccc(CC(=O)Nc4cnn(C(C)C)c4)cc3)c2cc1OC", "activity, negative = inhibition": -11.1},
      {"smiles": "COC1=CC(=O)C=C(C)C12Oc1c(Cl)c(OC)cc(OC)c1C2=O", "note": "(stereo not drawn)", "activity, negative = inhibition": 0.561}
    ]},
    {"test_system": "not listed separately", "experiment": "Primary redox qHTS assay for identification of artifact compounds. (AID 1845223);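 further: 0% = DMSO and 100% = reference compound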", "conditions": "Amplex Red/HRP redox cycling with DTT, fluorescence; series mostly up to 53.8 µM; redox activity (% of DA3003): at the top concentration", "summary_of_the_method": "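Amplex Red (25 uM) and HRP (250 mU/mL) in HBSS, with compounds for 15 min, then 250 uM DTT for 30 min, room temperature, dark. Fluorescence 525/598 nm read; normalized to DMSO and 10 uM DA3003; Hill fit.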", "values": [
      {"smiles": "CC(C)(C)c1ccc(NC(=O)N2CCN(c3ncccc3Cl)CC2)cc1", "redox activity (% of DA3003)": "-5.85%"},
      {"smiles": "O=C(Nc1ccccc1)N1CCC(Cc2cnc3ccccc3c2)CC1", "redox activity (% of DA3003)": "-2.93%"},
      {"smiles": "C=C1C(=O)O[C@H]2C[C@@H](C)[C@@H]3CCC(=O)[C@@]3(C)C[C@H]12", "redox activity (% of DA3003)": "-0.864%"},
      {"smiles": "C=C1C(=O)OC2/C=C(\\C)CC3C=C(CC/C=C(\\C)CCC12)C(=O)O3", "note": "(stereo not drawn)", "redox activity (% of DA3003)": "-11.4%"},
      {"smiles": "COc1cc(C(C)=O)c(OC)c2c1OC(C)(C)C=C2", "redox activity (% of DA3003)": "-3.1%"},
      {"smiles": "C=CCc1ccc(OC(C)Cc2ccc(OC)c(OC)c2)c(OC)c1", "note": "(stereo not drawn)", "redox activity (% of DA3003)": "11.9%"},
      {"smiles": "C=C1C(=O)O[C@@H]2[C@H]3C(C)=CC(=O)C3=C(C)CC[C@@H]12", "redox activity (% of DA3003)": "6.36%"},
      {"smiles": "Cc1ccc(OC[C@H](O)[C@H](C)NC(C)C)c2c1CCC2", "redox activity (% of DA3003)": "-1.14%"},
      {"smiles": "O=C(NCCCn1ccnc1)c1cc(-c2ccco2)on1", "redox activity (% of DA3003)": "-6.78%"},
      {"smiles": "O=C(COc1ccc2ccccc2c1Br)Nc1cccnc1", "redox activity (% of DA3003)": "9.97%"},
      {"smiles": "CC(=O)O[C@@H]1CC2C(/C=C(\\C)C(=O)[C@@]3(O)C[C@@H](C)[C@H](OC(=O)c4ccccc4)C3/C=C/1C)C2(C)C", "note": "(stereo partly drawn)", "redox activity (% of DA3003)": "11.7% [at 25.6 µM]"},
      {"smiles": "C/C=C(/C)C(=O)O[C@@H]1C[C@@H](OC(=O)CC(C)C)C2(C)C3C(=O)C=C(C)C2C3C1(C)C", "note": "(stereo partly drawn)", "redox activity (% of DA3003)": "16.5% [at 25.6 µM]"},
      {"smiles": "C=C(C)C(=O)OC1CC2(C)OC(=CC2=O)C(=C)CC2OC(=O)C(=C)C12", "note": "(stereo not drawn)", "redox activity (% of DA3003)": "2.03%"},
      {"smiles": "C/C=C(/C)C(=O)OC1C=C2C3C(C)C(C)C(OC(=O)C(C)C(C)O)CC3(C)CCC2(C)C2(C)CC(OC(C)=O)C3C(C)(C)C(O)C(=O)CC3(C)C12", "note": "(stereo not drawn)", "redox activity (% of DA3003)": "1.51% [at 25.6 µM]"},
      {"smiles": "C=C1C(=O)O[C@@H]2C[C@H](C)C3=CC(=O)[C@H](O)[C@@]3(C)C[C@H]12", "redox activity (% of DA3003)": "-10.1%"},
      {"smiles": "C=CC(=O)Nc1cccc(Nc2nc(Nc3ccc(NC4CN(CCF)C4)cc3OC)ncc2C(F)(F)F)c1", "redox activity (% of DA3003)": "-6.1%"},
      {"smiles": "O=C(O)c1ccc(S(=O)(=O)N(Cc2ccc(OC(F)(F)F)cc2)c2ncc(C(F)(F)F)cc2Cl)cc1", "redox activity (% of DA3003)": "11.7%"},
      {"smiles": "O=C(NC[C@H]1CN(c2ccc(N3CCOCC3=O)cc2)C(=O)O1)c1ccc(Cl)s1", "redox activity (% of DA3003)": "-2.82%"},
      {"smiles": "C=CC(=O)Nc1cc(-n2c(=O)ccc3cnc4ccc(-c5ccc(NS(C)(=O)=O)cc5)cc4c32)ccc1C", "redox activity (% of DA3003)": "0.266%"},
      {"smiles": "Cn1cc(-c2ccc(S(=O)(=O)n3ccc(/C=C/C(=O)Nc4ccccc4N)c3)cc2)cn1", "redox activity (% of DA3003)": "1.32%"},
      {"smiles": "O=C(Nc1ccnc(NC(=O)C2CC2)c1)c1c(Cl)cccc1Cl", "redox activity (% of DA3003)": "-8.08%"},
      {"smiles": "C[C@@H]1O[C@@H](O[C@H]2[C@@H](OC(=O)[C@]34CCC(C)(C)CC3C3=CCC5[C@@]6(C)C[C@H](O)[C@H](O[C@@H]7O[C@H](CO)[C@@H](O)[C@H](O)[C@H]7O[C@@H]7OC[C@@H](O)[C@H](O)[C@H]7O)[C@@](C)(C(=O)O)C6CC[C@@]5(C)[C@]3(C)CC4)OC[C@H](O)[C@@H]2O)[C@H](O)[C@H](O)[C@H]1O[C@@H]1OC[C@@H](O)[C@H](O)[C@H]1O", "note": "(stereo partly drawn)", "redox activity (% of DA3003)": "18.4% [at 11.5 µM]"},
      {"smiles": "O=S(=O)(c1ccccc1)N(CC(F)(F)F)c1ccc(C(O)(C(F)(F)F)C(F)(F)F)cc1", "redox activity (% of DA3003)": "-0.627%"},
      {"smiles": "FC(F)(F)c1ccc(/C=C/c2nc(COc3ccc(CCCCn4ccnn4)cc3)co2)cc1", "redox activity (% of DA3003)": "-10.8%"},
      {"smiles": "CC(=O)OC(C)(C)/C=C/C(=O)[C@](C)(O)[C@H]1C(O)C[C@@]2(C)[C@@H]3CC=C4[C@@H](C=C(O[C@@H]5O[C@H](CO)[C@@H](O)[C@H](O)[C@H]5O)C(=O)C4(C)C)[C@]3(C)C(=O)C[C@]12C", "note": "(stereo partly drawn)", "redox activity (% of DA3003)": "18.1% [at 25.6 µM]"},
      {"smiles": "Cc1ccc(S(=O)(=O)N2CCC[C@H]2c2ccc(F)cc2)cc1", "redox activity (% of DA3003)": "-3.97%"},
      {"smiles": "C=C1C(=O)OC2C(OC(=O)C=C(C)C)C(C)=C3C(=O)C=C(C)C3C(O)C12", "note": "(stereo not drawn)", "redox activity (% of DA3003)": "-10.1%"},
      {"smiles": "Nc1c(S(=O)(=O)c2ccccc2)c2nc3ccccc3nc2n1-c1ccc(F)cc1", "redox activity (% of DA3003)": "1.45%"},
      {"smiles": "N#Cc1cccc(C(=O)Nc2cc(-c3ccccc3)nn2-c2ccccc2)c1", "redox activity (% of DA3003)": "-3.36%"},
      {"smiles": "Cc1ccc(C(=O)Nc2ccc(CN3CCN(C)CC3)c(C(F)(F)F)c2)cc1C#Cc1cnc2[nH]ncc2c1", "redox activity (% of DA3003)": "-2.4%"},
      {"smiles": "O=C(Nc1ccc(C(F)(F)F)cn1)N1CCN(c2ncccc2C(F)(F)F)CC1", "redox activity (% of DA3003)": "-3.27%"},
      {"smiles": "CC1=C(C(=O)Nc2cc(Cl)ccc2Cl)C(c2ccco2)C2=C(CCCC2=O)N1", "note": "(stereo not drawn)", "redox activity (% of DA3003)": "8.21%"},
      {"smiles": "COc1ccc(C(=O)Nc2c(Cl)cncc2Cl)cc1OC1CCCC1", "redox activity (% of DA3003)": "-0.196%"},
      {"smiles": "C=C1CC[C@@H](O)[C@]2(C)C[C@H]3OC(=O)C(=C)[C@H]3CC12", "note": "(stereo partly drawn)", "redox activity (% of DA3003)": "6.62%"},
      {"smiles": "O=S(=O)(c1ccc(Cl)cc1)N1CCN(c2ccnc3cc(Cl)ccc23)CC1", "redox activity (% of DA3003)": "-3.44%"},
      {"smiles": "C=C1CCC2C(C)(C(=O)O)CCCC2(C)C1CCC1=CCOC1=O", "note": "(stereo not drawn)", "redox activity (% of DA3003)": "-6.58%"},
      {"smiles": "NC(=O)c1nc(Nc2ccccc2)sc1NC(=O)C1CCCCC1", "redox activity (% of DA3003)": "-4.65%"},
      {"smiles": "COc1cc2ncnc(Oc3ccc(CC(=O)Nc4cnn(C(C)C)c4)cc3)c2cc1OC", "redox activity (% of DA3003)": "4.94%"},
      {"smiles": "COC1=CC(=O)C=C(C)C12Oc1c(Cl)c(OC)cc(OC)c1C2=O", "note": "(stereo not drawn)", "redox activity (% of DA3003)": "5.19%"}
    ]}
  ]
}
